Bioassay records from PubChem.
Hits are enriched below; roughly 6.3% of the tested compounds scored in any of these assays.
MK inhibit: inhibitors of Streptococcus pneumoniae mevalonate kinase | inhibition, % at 10 µM | hit rate 0.48% among 65,000 | purified MK, PK/LDH-coupled NADH absorbance 340 nm;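 active = ranked among the strongest by inhibition in the single 10 µM screen, a fixed top-ranked set picked for dose follow-up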
Autofluor 339: intrinsic fluorescence of library compounds, ex339/em460 – biochemical, MLSMR library, data from DPM-DC assay, artefact control, profiling panel; AID 709; fluorescence fold increase at 10 µM; hit rate 5.5% among 65,000; compound autofluorescence, ex339/em460 nm, NADH buffer; active compounds read high; 1 = no-compound wells, NADH background;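 active = at 10 µM, mean starting fluorescence two-fold or more over control wells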;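 also: signal is the first read of a kinetic run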
Spn DPM-DC inh: blocks S. pneumoniae diphosphomevalonate decarboxylase; calls only at 10 µM; purified DPM-DC, PK/LDH coupled NADH fluorescence; hit rate 0.49% among 65,000; AID 556;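 active = the 320 compounds with the highest percent inhibition in the single-dose primary screen, excluding strongly autofluorescent ones, cut at about 32% in these data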;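 also: kinetic rate of NADH fluorescence loss reporting ADP formed by the decarboxylase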
NADH enzymes: inhibitors of enzymes used to reach an NAD/NADH endpoint; IC50, µM (series often up to 10 µM), for inactives: at the top dose inhibition; coupled PK/LDH NADH assays, four targets; hit rate 0.02% among 65,000;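 active = single-dose screening hits from any of four coupled enzyme assays that gave an IC50 when retested across doses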;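 also: the DPM-DC format reads NADH fluorescence rather than 340 nm absorbance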
Spn PMK inh: S. pneumoniae PMK inhibition | purified PMK, PK/LDH-coupled NADH absorbance 340 nm | inhibition, % at 10 µM | hit rate 0.49% among 65,000;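 active = top-ranked compounds by inhibition in the single 10 µM screen, taking a fixed number of the strongest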;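 also: 0% = full reaction with DMSO carrier and 100% = background rate without enzyme reaction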
A340 absorber: compound absorbs light at 340 nm | fold change at 10 µM | 65,000 tested, under 10 active | compound absorbance at 340 nm, fold over control;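 active = at 10 µM dose, initial 340 nm absorbance at least 2 fold that of control wells; inactive = change under 2 fold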;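 also: initial absorbance extrapolated from kinetic A340 decline of NADH oxidation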
* hit, by the source's call.

How did CC(C)(C)C(=O)/C(C#N)=c1\s/c(=C\c2ccncc2)c(=O)n1CCCN1CCOCC1 do in these assays?
MK inhibit: 0.0; Autofluor 339: 1.06; Spn DPM-DC inh: inactive; NADH enzymes: 4.0%; Spn PMK inh: 10.0; A340 absorber: 1.06

What do the screens show for `Cc1ccc(NC(=O)N(Cc2ccc3c(c2)OCO3)Cc2cc3cc4c(cc3[nH]c2=O)OCCO4)cc1`?
MK inhibit: 0.0; Autofluor 339: 1.45; Spn DPM-DC inh: inactive; NADH enzymes: 3.0%; Spn PMK inh: 8.0; A340 absorber: 1.06

What do the screens show for `C=CCOc1nc(N2CCCC2)nc(N2CCCC2)n1`?
MK inhibit: 0.0; Autofluor 339: 1.02; Spn DPM-DC inh: inactive; NADH enzymes: 4.0%; Spn PMK inh: 19.0; A340 absorber: 0.99

How did O=C(Nc1cccc2nsnc12)c1ccc2c(c1)OCCO2 do in these assays?
MK inhibit: 7.0; Autofluor 339: 1.77; Spn DPM-DC inh: inactive; NADH enzymes: 10.0%; Spn PMK inh: 10.0; A340 absorber: 0.99

Results for CCc1ccc(S(=O)(=O)NCc2cn3ccsc3n2)s1 ?
MK inhibit: 10.0; Autofluor 339: 1.01; Spn DPM-DC inh: active; NADH enzymes: 37.0%; Spn PMK inh: 7.0; A340 absorber: 1.01

Results for O=C(O)COc1ccc2nsnc2c1Cl ?
MK inhibit: 9.0; Autofluor 339: 3.73*; NADH enzymes: 10.0%; Spn PMK inh: 10.0; A340 absorber: 1.03

What do the screens show for `Cc1cc(C)c(-c2cc(C(F)(F)F)no2)c(=O)[nH]1`?
MK inhibit: 15.0; Autofluor 339: 3.7*; NADH enzymes: 12.0%; Spn PMK inh: 9.0; A340 absorber: 1.19

How did c1ccc2c(c1)ncn2Cc1nnc2sc(-c3ccc4c(c3)OCO4)nn12 do in these assays?
MK inhibit: 8.0; Autofluor 339: 3.8*; NADH enzymes: 12.0%; Spn PMK inh: 15.0; A340 absorber: 1.08

How did CCCCOc1ccc(Cl)cc1CSc1nnc(CC)n1N do in these assays?
MK inhibit: 10.0; Autofluor 339: 1.05; Spn DPM-DC inh: inactive; NADH enzymes: 5.0%; Spn PMK inh: 6.0; A340 absorber: 0.98

What do the screens show for `c1ccc(N2CCN(c3nc4ccccc4n4nnnc34)CC2)cc1`?
MK inhibit: 0.0; Autofluor 339: 1.78; Spn DPM-DC inh: inactive; NADH enzymes: 5.0%; Spn PMK inh: 15.0; A340 absorber: 1.06

How did NC/C(=N\O)c1ccc(Cl)cc1Cl do in these assays?
MK inhibit: 0.0; Autofluor 339: 1.18; Spn DPM-DC inh: inactive; NADH enzymes: 1.0%; Spn PMK inh: 4.0; A340 absorber: 1

Results for Cc1cc(Oc2ccccc2)nc(-c2ccccc2)n1 ?
MK inhibit: 5.0; Autofluor 339: 0.98; Spn DPM-DC inh: inactive; NADH enzymes: 2.0%; Spn PMK inh: 0.0; A340 absorber: 0.99

Results for CC(C)Cc1nc(N2CCN(C(=O)Cc3ccccc3)CC2)c(C#N)c2c1COC(C)(C)C2 ?
MK inhibit: 2.0; Autofluor 339: 1.33; Spn DPM-DC inh: inactive; NADH enzymes: 3.0%; Spn PMK inh: 8.0; A340 absorber: 1.02

What do the screens show for `CCc1cc2c(=O)c(-c3nc4ccccc4[nH]3)coc2cc1OC(=O)N1CCOCC1`?
MK inhibit: 0.0; Autofluor 339: 1.34; Spn DPM-DC inh: active; NADH enzymes: 5.0%; Spn PMK inh: 6.0; A340 absorber: 1.03

How did CCOC(=O)c1[nH]c2ccc(OCC)cc2c1NC(=O)CN1CCN(c2ccccn2)CC1 do in these assays?
MK inhibit: 1.0; Autofluor 339: 3.93*; NADH enzymes: 8.0%; Spn PMK inh: 15.0; A340 absorber: 1.07

Results for CCN(CC)S(=O)(=O)c1cccc(C(=O)Nc2nc3cc4c(cc3s2)OCCO4)c1 ?
MK inhibit: 0.0; Autofluor 339: 2.1*; NADH enzymes: 2.0%; Spn PMK inh: 3.0; A340 absorber: 1.1

How did Cc1cc(C)c2nc(-c3ccccn3)cc(C(=O)NCc3ccco3)c2c1 do in these assays?
MK inhibit: 1.0; Autofluor 339: 3.64*; NADH enzymes: 4.0%; Spn PMK inh: 7.0; A340 absorber: 1.09

What do the screens show for `CCCN1CC=C2C(C#N)=C(N)C(C#N)(C#N)C(c3cccc(OC)c3OC)C2C1` (stereo not drawn)?
MK inhibit: 0.0; Autofluor 339: 2.17*; Spn DPM-DC inh: inactive; NADH enzymes: 4.0%; Spn PMK inh: 12.0; A340 absorber: 1.01

How did CCC(CC)C(=O)Nc1nnc(-c2cccs2)s1 do in these assays?
MK inhibit: 0.0; Autofluor 339: 2.62*; Spn DPM-DC inh: inactive; NADH enzymes: 13.0%; Spn PMK inh: 17.0; A340 absorber: 1.03

How did Cc1cc(=O)oc2cc(OCC(O)CN3CCN(c4ccccc4)CC3)ccc12 (stereo not drawn) do in these assays?
MK inhibit: 0.0; Autofluor 339: 3.41*; Spn DPM-DC inh: inactive; NADH enzymes: 8.0%; Spn PMK inh: 5.0; A340 absorber: 1.12

How did Nc1c(C(=O)OCC2CCCO2)c2nc3ccccc3nc2n1C1CCCCC1 (stereo not drawn) do in these assays?
MK inhibit: 6.0; Autofluor 339: 2.1*; NADH enzymes: 10.0%; Spn PMK inh: 14.0; A340 absorber: 1.11

How did CCCCn1c2nc3ccccc3nc2c2c(=O)n(CCC(C)C)cnc21 do in these assays?
MK inhibit: 0.0; Autofluor 339: 1.79; Spn DPM-DC inh: inactive; NADH enzymes: 1.0%; Spn PMK inh: 0.0; A340 absorber: 1.04

How did O=C1CN(C(=O)COC(=O)c2ccccc2NC(=O)c2ccco2)c2ccccc2N1 do in these assays?
MK inhibit: 0.0; Autofluor 339: 1.08; Spn DPM-DC inh: inactive; NADH enzymes: 2.0%; Spn PMK inh: 0.0; A340 absorber: 0.98

How did C/C(NCCN1CCOCC1)=C(\C#N)C(N)=O do in these assays?
MK inhibit: 0.0; Autofluor 339: 1.12; Spn DPM-DC inh: inactive; NADH enzymes: 4.0%; Spn PMK inh: 11.0; A340 absorber: 1.04

Results for COc1ccccc1NC(=O)Cn1nnc(-c2ccccc2NC(=O)c2cccs2)n1 ?
MK inhibit: 21.0; Autofluor 339: 1.54; Spn DPM-DC inh: inactive; NADH enzymes: 12.0%; Spn PMK inh: 15.0; A340 absorber: 1.01

What do the screens show for `CN(CC(=O)NCCC1=CCCCC1)S(=O)(=O)c1ccc2c(c1)CCC(=O)N2`?
MK inhibit: 4.0; Autofluor 339: 1.04; Spn DPM-DC inh: inactive; NADH enzymes: 2.0%; Spn PMK inh: 0.0; A340 absorber: 0.99

What do the screens show for `COc1ccc(C(=O)CSc2nnc(CNc3nc(-c4ccccc4)cs3)n2C)cc1`?
MK inhibit: 4.0; Autofluor 339: 1.1; Spn DPM-DC inh: inactive; NADH enzymes: 4.0%; Spn PMK inh: 8.0; A340 absorber: 0.99

What do the screens show for `c1ccc(Cc2nnc3sc(-c4ccc5c(c4)OCO5)nn23)cc1`?
MK inhibit: 6.0; Autofluor 339: 3.54*; NADH enzymes: 5.0%; Spn PMK inh: 4.0; A340 absorber: 1.13
